# Pf growth 96h: P. falciparum growth inhibition at 96 hours. P. falciparum luciferase reporter growth, 96 h. Potency, µM (doses to about 28.7 µM), for the others: at the highest dose activity change, negative = inhibition, most hits filed as inhibitors. actives 6.9% (n = 320,000). AID 504834; active = well fitted inhibition curve with a large enough effect; inconclusive = small, poorly fitted or top-dose-only effect, or another doubt; inactive = no such curve, though single readings can be large or run the other way; also: % is scaled to controls: 0 for no effect and ±100 for the full control effect
#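 Luminescence readout: decreased luciferase signal marks inhibited growth of reporter-expressing P. falciparum in infected red cells (2% hematocrit, 0.05% parasitemia final), exposed to compound two generations (96 h, 37 C, 5% CO2).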
# Pf growth 48h: P. falciparum growth inhibition at 48 hours (one generation). actives 5.9% (n = 310,000). AID 504832. Potency, µM (titrated, usually from 28.7 µM), without a hit: at the highest dose activity change, negative = inhibition, hits mostly inhibitors. P. falciparum luciferase growth in erythrocytes, 48 h; active = well fitted inhibition curve with a large enough effect; inconclusive = small, poorly fitted or top-dose-only effect, or another doubt; inactive = no such curve, though single readings can be large or run the other way; also: % is scaled to controls: 0 for no effect and ±100 for the full control effect
#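 Here the parasites carry a stable luciferase gene and grow inside erythrocytes in Albumax-based RPMI medium with compound for one erythrocytic cycle. Activity is scored as loss of luminescent signal.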
# SARS PLP yeast: inhibitors of SARS-CoV papain-like protease in yeast; S. cerevisiae expressing SARS-CoV PLpro, growth rescue; Potency, µM (highest dose often 32.9 µM), for inactives: at the top dose activity, positive = growth rescue, hits mostly activators; actives 0.19% (n = 330,000); also: 0% is about no effect; nearly all actives have a fitted effect of over 55% in size
# NS1 inh: inhibitors of influenza NS1 protein function | Potency, µM (top dose mostly 46.1 µM), without a hit: at the top dose activity, positive = more growth | actives 0.4% (n = 270,000) | AID 2326; also: actives are rising curves; nearly all actives have a fitted effect of over 50% in size
#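 Recovery from NS1-induced slow growth read by OD600 in budding yeast switched to galactose assay medium (pH 6.0, -URA) at 1:100 dilution. Compound 23 nl per well; the matching strain lacking NS1 serves as control.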
# Starred values were filed as active, the others as inactive; ? = inconclusive; nt = no result given; [ ] = another dose, or the depositor's remark. A selection: hits, their analogues and other compounds. The true share with any hit is near 10%. Unless noted, calls follow the shape of the full dose curve. Potency is read from the fitted curve at half-maximal effect.
SMILES,Pf growth 96h,Pf growth 48h,SARS PLP yeast,NS1 inh
C[N+](C)(C)CCCCCC[N+](C)(C)C,-13.5%,5.3%,nt,0.4%
N#Cc1ncc(Cc2ccccc2)nc1C#N,?,?,?,-73.5%
CC(C)(C)n1nnnc1CN(Cc1cccnc1)Cc1ccccc1Cl,nt,14.7µM*,1.2%,-12.7%
Cc1noc(NS(=O)(=O)c2ccc(NC(=O)/C=C/c3ccc(C(C)C)cc3)cc2)c1C,10.4µM*,32.9%,-2.4%,22.1%
COc1ccc(CNC(=O)C(c2ccncc2)N(C(=O)Cc2cccs2)c2ccccc2)cc1 (stereo unspecified),13.1µM*,6.2%,-24.8%,4.2%
CCc1ccc(NC(=O)C2CCN(S(=O)(=O)c3cnc[nH]3)CC2)cc1,13.1µM*,?,-5.0%,-7.7%
O=C1Nc2ccccc2/C1=N\N=C\C1=C(N2CCOCC2)C(=C\c2ccccc2)/CC1,2.94µM*,?,-0.3%,-7.7%
CN(C)C(=O)c1nc2ccccc2s1,18.8%,33.1%,-5.3%,-3.1%
Cc1ccccc1C(=O)NC(CC(C)C)C(=O)OCC(=O)c1c(N)n(C)c(=O)n(C)c1=O (stereo unspecified),?,1.04µM*,0.2%,nt
O=S(=O)(c1ccc2c(c1)OCCO2)N1CCN(S(=O)(=O)c2ccc3c(c2)OCCO3)CC1,?,?,0.8%,nt
CC(C(=O)Nc1ccccc1Br)c1ccc([N+](=O)[O-])cc1 (stereo unspecified),4.15µM*,13.1µM*,?,3.4%
O=C(Nc1cccc2ncccc12)c1ccc(Cl)cc1,6.57µM*,?,-0.5%,6.0%
CC(=O)N/C(=C\c1ccccc1)C(=O)OCC(=O)c1c(N)n(CC(C)C)c(=O)n(C)c1=O,-13.1%,?,8.4%,nt
Cc1ccc(Cl)cc1N1CCN(C(=O)C2CCN(S(=O)(=O)c3cnc[nH]3)CC2)CC1,2.62µM*,-6.4%,1.9%,7.0%
CC1(C)CC(NC(=O)c2cccc(S(=O)(=O)Nc3cccc(Cl)c3)c2)CC(C)(C)N1,4.65µM*,13.1µM*,-6.3%,nt
Cc1nn(CCCC(=O)NCc2ccccc2)c(=O)c2nccn12,1.04µM*,8.6%,2.7%,9.6%
O=C(NC1CCN(Cc2ccccc2)CC1)c1cccc(S(=O)(=O)Nc2ccc(Br)cc2)c1,?,11.7µM*,3.3%,nt
COc1ccc(-c2csc3ncnc(N4CCN(S(=O)(=O)c5cccc(C(F)(F)F)c5)CC4)c23)cc1,0.9%,10.4µM*,-5.6%,nt
Cc1nc(CCl)cc(=O)[nH]1,?,5.22µM*,-1.5%,nt
COc1ccc(CCNC(=O)CNC(=O)Cn2cnc3sc(C)c(C)c3c2=O)cc1OC,?,0.8%,0.1%,nt
CC(=O)N1CC(O)CC1C(=O)O (stereo unspecified),3.2%,-9.2%,nt,nt
C=CCN(c1ccccc1)S(=O)(=O)c1cccc(C(=O)NCC(c2ccc(F)cc2)N2CCOCC2)c1 (stereo unspecified),?,13.1µM*,-2.7%,nt
COc1ccccc1OCCn1cc(C#N)c2ccccc21,253.9%,?,-4.0%,-2.9%
O=C(Nc1ccccc1)C1=C[C@@H](c2coc3ccccc3c2=O)C[C@@H](OCc2ccc(CO)cc2)O1,?,?,-2.2%,3.8%
O=C(Nc1cccc2ncccc12)c1ccc(F)cc1,2.9%,-7.4%,-43.8%,6.7%
SMILES,Pf growth 96h,Pf growth 48h,SARS PLP yeast,NS1 inh
Cc1nn(Cc2ccc(Cl)cc2Cl)c(C)c1NC(=O)CCl,10.4µM*,0.586µM*,17.1%,-1.1%
Cc1nnc2sc(SCc3ccc(Cl)cc3)nn2c1=O,1.04µM*,?,9.1%,6.1%
Clc1ccc2[nH]c3c(NCC4CCCO4)ncnc3c2c1 (stereo unspecified),166.4%,?,-6.1%,-15.9%
Cc1ccc(-n2nc(C)c(NC(=O)CCl)c2C)cc1,-101.7%,3.7µM*,?,-4.7%
O=C(NCCc1nnc2ccc(NCCCN3CCOCC3)nn12)c1ccccc1F,34.4%,6.9%,2.1%,10.4%
CCN(CC)C(=O)Oc1ccccc1NC(C)=O,9.28µM*,7.8%,-0.9%,10.5%
